Data reported in PubChem BioAssay (NCATS).
Records with an inconclusive call do not appear. Active and inactive are the calls of the source. Calls follow the shape of the dose curve; as a rule, active = well fitted cell-killing curve with a large enough effect; inconclusive = small, poorly fitted or top-dose-only effect, or effect the other way; inactive = flat fitted curve, though single readings scatter. Where a SMILES comes first, the peptide text is derived from it. [ ]: non-standard residue; d: D form. PhLac = O=C(O)[CH](O)Cc1ccccc1; NMeV = CN[CH](C(=O)O)C(C)C

Assays:
Assay in all cases: Primary qHTS to identify gynecologic anti-cancer compounds using libraries of approved drugs and bioactive compounds (AID 1345084); also: nearly all actives have a fitted effect of over 55% in size
C33A = settings: Gynecologic cancer cell panel viability, ATPlite luminescence, 48 h; series mostly up to 57.5 µM
Summary of the method: (§1)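 48 h compound exposure at 37 C, 5% CO2; five-point qHTS. ATPlite luminescence readout of cell ATP.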

CAOV3 = settings: Gynecologic cancer cell panel viability, ATPlite luminescence, 48 h; series mostly up to 57.5 µM
Summary of the method: as §1

CASKI = settings: Gynecologic cancer cell panel viability, ATPlite luminescence, 48 h; series mostly up to 57.5 µM
Summary of the method: as §1

Es-2 = settings: Gynecologic cancer cell panel viability, ATPlite luminescence, 48 h; series mostly up to 57.5 µM
Summary of the method: as §1

HeLa = settings: Gynecologic cancer cell panel viability, ATPlite luminescence, 48 h; series mostly up to 57.5 µM
Summary of the method: as §1

Hek293T = settings: Gynecologic cancer cell panel viability, ATPlite luminescence, 48 h, control line for the selectivity index; series mostly up to 57.5 µM
Summary of the method: as §1
% is scaled to controls: 0 for no effect and ±100 for the full control effect; potency is read from the fitted curve at half-maximal effect.

CNC(=O)COC(=O)NCCC1CCN(c2cccc(C)n2)CC1
inactive: Potency (C33A) | Potency (CAOV3) | Potency (CASKI) | Potency (Es-2) | Potency (HeLa) | Potency (Hek293T)

C=C1CCC2C(OC(=O)C2(O)COC(C)=O)C2C(=C)C(O)CC12 (centres undefined)
inactive: Potency (C33A) | Potency (CAOV3) | Potency (CASKI) | Potency (Es-2) | Potency (HeLa) | Potency (Hek293T)

C[C@@]12C[C@]3(O)O[C@H](O1)[C@]1(COC(=O)c4ccccc4)[C@H]3C[C@@]12O[C@@H]1O[C@H](COC(=O)c2ccccc2)[C@@H](O)[C@H](O)[C@H]1O
inactive: Potency (C33A) | Potency (CAOV3) | Potency (CASKI) | Potency (Es-2) | Potency (HeLa) | Potency (Hek293T)

C[C@@H]1O[C@@H](O[C@H]2[C@H](O[C@H]3[C@H](O[C@H]4CC[C@@]5(CO)C(CC[C@]6(C)C5CC=C5C7CC(C)(C)C[C@@H](O)[C@]7(C)CC[C@]56C)C4(C)C)O[C@H](C(=O)O)[C@@H](O)[C@@H]3O)OC[C@@H](O)[C@@H]2O)[C@H](O)[C@H](O)[C@H]1O (some centres undefined)
inactive: activity change, negative = cytotoxicity (C33A) -1.54% [at 11.6 µM] | activity change, negative = cytotoxicity (CAOV3) 7.01% [at 11.6 µM] | activity change, negative = cytotoxicity (CASKI) 6.9% [at 11.6 µM] | activity change, negative = cytotoxicity (Es-2) -4.17% [at 11.6 µM] | activity change, negative = cytotoxicity (HeLa) -12.2% [at 11.6 µM] | activity change, negative = cytotoxicity (Hek293T) -3.07% [at 11.6 µM]

Cc1ccc2c(c1)C=Cc1cc(C)ccc1C2c1cn(Cc2ccc(C(=O)Nc3nn[nH]n3)o2)c(=O)[nH]c1=S
inactive: Potency (C33A) | Potency (CAOV3) | Potency (CASKI) | Potency (Es-2) | Potency (HeLa) | Potency (Hek293T)

C=C1C(=O)OC2/C=C(\C)CC/C=C(\C(=O)O)CC/C=C(\C)CCC12 (centres undefined)
inactive: Potency (C33A) | Potency (CAOV3) | Potency (CASKI) | Potency (Es-2) | Potency (HeLa) | Potency (Hek293T)

CC(C)C(C(=O)N1CCCC1C(=O)O)N(C)C(=O)C(O)Cc1ccccc1 (centres undefined) (H-[PhLac]-[NMeV]-Pro-OH; configuration not given here)
inactive: Potency (C33A) | Potency (CAOV3) | Potency (CASKI) | Potency (Es-2) | Potency (HeLa) | Potency (Hek293T)

CC1(C)C[C@H]2C3=CCC4[C@@]5(C)CC[C@H](O[C@H]6O[C@H](C(=O)O)[C@@H](O)[C@H](O)[C@H]6O[C@H]6O[C@H](CO)[C@@H](O)[C@H](O)[C@H]6O[C@@H]6O[C@H](CO)[C@@H](O)[C@H](O)[C@H]6O)[C@](C)(CO)C5CC[C@@]4(C)[C@]3(C)CC[C@@]2(C)[C@H](O[C@@H]2OC[C@H](O)[C@H](OC3O[C@H](CO)[C@@H](O)[C@H](O)[C@H]3O)[C@H]2O)[C@@H]1O (some centres undefined)
inactive: activity change, negative = cytotoxicity (C33A) 3.46% [at 6.55 µM] | activity change, negative = cytotoxicity (CAOV3) 18.6% [at 6.55 µM] | activity change, negative = cytotoxicity (CASKI) -2.3% [at 6.55 µM] | activity change, negative = cytotoxicity (Es-2) 0.0485% [at 6.55 µM] | activity change, negative = cytotoxicity (HeLa) 2.32% [at 6.55 µM] | activity change, negative = cytotoxicity (Hek293T) -1.35% [at 6.55 µM]

COC(=O)C1=CO[C@@H](O[C@@H]2O[C@H](COC(=O)/C=C/c3cc(OC)c(O)c(OC)c3)[C@@H](O)[C@H](O)[C@H]2O)[C@@H]2C(CO)=CC[C@H]12
inactive: Potency (C33A) | Potency (CAOV3) | Potency (CASKI) | Potency (Es-2) | Potency (HeLa) | Potency (Hek293T)

COC1CC(=O)CCC(C)OC(=O)CC1O (centres undefined)
inactive: Potency (C33A) | Potency (CAOV3) | Potency (CASKI) | Potency (Es-2) | Potency (HeLa) | Potency (Hek293T)

NC(Cc1c[nH]c2ccccc12)C(=O)NC(CCC(=O)O)C(=O)O (centres undefined)
inactive: Potency (C33A) | Potency (CAOV3) | Potency (CASKI) | Potency (Es-2) | Potency (HeLa) | Potency (Hek293T)

COc1ccc(/C=C/C(=O)O[C@@H]2[C@@H](OC(C)=O)[C@@H](OC(C)=O)[C@H](O[C@H]3[C@@H]4C=CO[C@@H](O[C@@H]5O[C@H](CO)[C@@H](O)[C@H](O)[C@H]5O)[C@@H]4[C@@]4(CO)O[C@@H]34)O[C@H]2C)cc1O
inactive: Potency (C33A) | Potency (CAOV3) | Potency (CASKI) | Potency (Es-2) | Potency (HeLa) | Potency (Hek293T)

COc1cc(C)c(C(=O)O[C@H]2[C@@H](O)[C@H](n3ccc(=O)[nH]c3=O)O[C@@H]2CO)c(OC)c1
inactive: Potency (C33A) | Potency (CAOV3) | Potency (CASKI) | Potency (Es-2) | Potency (HeLa) | Potency (Hek293T)

O=C(/C=C/c1ccc(O)cc1)OC[C@H]1O[C@@H](OC(=O)/C=C/c2ccccc2)[C@H](O)[C@@H](O)[C@@H]1O
inactive: Potency (C33A) | Potency (CAOV3) | Potency (CASKI) | Potency (Es-2) | Potency (HeLa) | Potency (Hek293T)

COc1ccc(C[C@H](N)C(=O)N[C@H]2[C@@H](O)[C@H](n3cnc4c(N(C)C)ncnc43)O[C@@H]2CO)cc1
active: Potency (C33A) 2.82 µM | Potency (CAOV3) 1.12 µM | Potency (CASKI) 1.58 µM | Potency (Es-2) 3.16 µM | Potency (HeLa) 2 µM | Potency (Hek293T) 2.82 µM

OC[C@H]1O[C@@H](Oc2ccc3c(c2)OC[C@H]2c4cc5c(cc4O[C@@H]32)OCO5)[C@H](O)[C@@H](O)[C@@H]1O
inactive: Potency (C33A) | Potency (CAOV3) | Potency (CASKI) | Potency (Es-2) | Potency (HeLa) | Potency (Hek293T)

CC1(C)CCC(C)(C)c2cc3c(cc21)Sc1ccccc1N=C3c1ccc(C(=O)O)cc1
inactive: Potency (C33A) | Potency (CAOV3) | Potency (CASKI) | Potency (Es-2) | Potency (HeLa) | Potency (Hek293T)

C[C@@H]1CC[C@]2(C(=O)O)CC[C@]3(C)C(=CCC4[C@]5(C)C(CC[C@]43C)C(C)(C)[C@@H](O)[C@H](O)[C@@H]5O)C2[C@]1(C)O (some centres undefined)
inactive: Potency (C33A) | Potency (CAOV3) | Potency (CASKI) | Potency (Es-2) | Potency (HeLa) | Potency (Hek293T)

CC12CCC3C(C)(C)C(O)CCC3(C)C1Cc1c(oc(C(=O)O)cc1=O)O2 (centres undefined)
inactive: Potency (C33A) | Potency (CAOV3) | Potency (CASKI) | Potency (Es-2) | Potency (HeLa) | Potency (Hek293T)
